Our source for the growth values is PubChem BioAssay (NCI).

The panel holds about 83,000 compounds, 20% with a hit somewhere; the sample as a whole holds those more often.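 Values shown are percent growth following 48 h exposure of cells in 96-well plates to a single concentration of compound; below 10 was considered active.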 A number with no mark means an inactive call. Calls of active or inactive are those of the source.

Some test systems named below: DU-145 prostate; K-562 leukemia; MALME-3M melanoma; MDA-MB-231 breast; RXF 393 renal; SF-268 CNS; SF-295 CNS; SF-539 CNS; UACC-257 melanoma; M14 melanoma; HT29 colon; SNB-75 CNS; SNB-19 CNS; U251 CNS; PC-3 prostate; SK-MEL-5 melanoma; UACC-62 melanoma; LOX IMVI melanoma; SK-MEL-28 melanoma.
Test in all cases: NCI-60 one-dose screen, 48 h (100 = growth as untreated, 0 = no growth, -100 = all killed)
What all share (conditions): 10 µM unless noted

As to `Cn1cc(-c2noc(-c3cn(C)c4ncc(F)cc34)n2)c2cc(Cl)ccc21`, the growth in the assay with DU-145 prostate is 80.3%; in the assay with K-562 leukemia, 77.2%; in the assay on MALME-3M melanoma it was 48.1%; in the assay with MDA-MB-231 breast it was 52.7%; with RXF 393 renal it was 78%; in the assay on SF-268 CNS, 69.2%. Moreover, the growth was 41.6% in the assay on SF-295 CNS; 46% in the assay with SF-539 CNS; 96.5% in the assay with UACC-257 melanoma; 78.6% with M14 melanoma; 25.5% with HT29 colon; -24.2% (active) in the assay with SNB-75 CNS. For the same compound, the growth is 70.1% in the assay with SNB-19 CNS; 19.4% in the assay with U251 CNS; 79.4% in the assay on PC-3 prostate; 87% in the assay with SK-MEL-5 melanoma; 77.8% in the assay with UACC-62 melanoma; 52.5% in the assay with LOX IMVI melanoma. Moreover, the growth in the assay with SK-MEL-28 melanoma is 85.8%.
As for `O=c1c2c3c(sc2n2cnnc2n1Cc1ccccc1)CCCC3`, the growth is 106% in the assay on DU-145 prostate; 69.9% with K-562 leukemia; 95.8% in the assay on MALME-3M melanoma; 96.6% in the assay on MDA-MB-231 breast; 101% in the assay with RXF 393 renal; 107% with SF-268 CNS. Also, the growth in the assay on SF-295 CNS is 57.1%; in the assay on SF-539 CNS it was 93.5%; with UACC-257 melanoma it was 131%; in the assay on M14 melanoma, 164%; with HT29 colon, 100%; with SNB-75 CNS it was 111%. Besides, the growth in the assay on SNB-19 CNS is 99%; with U251 CNS it was 102%; in the assay on PC-3 prostate, 99.7%; with SK-MEL-5 melanoma, 98%; in the assay with UACC-62 melanoma, 91.8%; in the assay on LOX IMVI melanoma it was 97.6%. Moreover, the growth in the assay on SK-MEL-28 melanoma was 116%.
With `CC1(C)CC(=O)c2c(ccc(C(=O)C[C@@H](N)CO)c2N)O1`, the growth with DU-145 prostate was 18.2%; with K-562 leukemia, 25.9%; with MALME-3M melanoma it was 51.2%; with MDA-MB-231 breast it was 20.4%; in the assay on RXF 393 renal, 16.6%; in the assay on SF-268 CNS, 14.9%. Besides, the growth was 21.2% in the assay with SF-295 CNS; -3.9% (active) with SF-539 CNS; 16.6% in the assay with UACC-257 melanoma; -37.5% (active) in the assay on M14 melanoma; -7.99% (active) in the assay with HT29 colon; 63.5% in the assay on SNB-75 CNS. Also, the growth in the assay on SNB-19 CNS is 14%; in the assay with U251 CNS it was 7.09% (active); in the assay on PC-3 prostate, 24.7%; in the assay on SK-MEL-5 melanoma, 29.4%; with UACC-62 melanoma, -9.38% (active); with LOX IMVI melanoma it was -59% (active). Also, the growth in the assay on SK-MEL-28 melanoma is 17%.
For the compound `N/C(=N\c1nc2ccccc2[nH]1)NC(=O)Cc1cccc2ccccc12`, the growth was 92.8% in the assay on DU-145 prostate; 107% with K-562 leukemia; 68.3% in the assay on MALME-3M melanoma; 84.6% in the assay with MDA-MB-231 breast; 92% in the assay on RXF 393 renal; 86.5% in the assay on SF-268 CNS. In addition, the growth is 98.7% in the assay on SF-295 CNS; 91.3% in the assay on SF-539 CNS; 6.29% (active) in the assay with UACC-257 melanoma; 107% in the assay on M14 melanoma; 83.5% in the assay on HT29 colon; 87.5% in the assay with SNB-75 CNS. Also, the growth in the assay with SNB-19 CNS was 87.6%; in the assay on U251 CNS, 80.6%; in the assay on PC-3 prostate, 80%; in the assay with SK-MEL-5 melanoma it was 82.2%; in the assay on UACC-62 melanoma, 81.8%; in the assay with LOX IMVI melanoma it was 81.4%. Moreover, the growth in the assay with SK-MEL-28 melanoma is 86.9%.
In the case of `COc1cc(C)cc2oc3oc(=N)c(C(=O)c4ccccc4)cc3c(=O)c12`, the growth is 111% in the assay with DU-145 prostate; 97.5% in the assay with K-562 leukemia; 91.8% in the assay with MALME-3M melanoma; 98.2% in the assay with MDA-MB-231 breast; 108% in the assay with RXF 393 renal; 94.4% with SF-268 CNS. Besides, the growth with SF-295 CNS was 106%; in the assay with SF-539 CNS, 96.4%; in the assay on UACC-257 melanoma it was 111%; with M14 melanoma, 99.7%; in the assay with HT29 colon, 108%; in the assay with SNB-75 CNS it was 86.2%. Also, the growth in the assay with SNB-19 CNS is 99.4%; in the assay with U251 CNS it was 107%; in the assay with PC-3 prostate, 103%; with SK-MEL-5 melanoma, 96.8%; in the assay on UACC-62 melanoma it was 93.5%; in the assay on LOX IMVI melanoma it was 95.6%. In addition, the growth with SK-MEL-28 melanoma is 98%.
On to `Cn1cc(-c2noc(-c3cn(C)c4ncccc34)n2)c2cc(Cl)ccc21`, for which the growth in the assay on DU-145 prostate was 103%; in the assay with K-562 leukemia it was 87.4%; in the assay with MALME-3M melanoma, 90.7%; with MDA-MB-231 breast it was 70.4%; in the assay on RXF 393 renal it was 121%; in the assay with SF-268 CNS, 82.9%. In addition, the growth with SF-295 CNS is 99.2%; with SF-539 CNS it was 56.6%; in the assay on UACC-257 melanoma, 103%; with M14 melanoma, 91.6%; with HT29 colon it was 83.1%; with SNB-75 CNS, 101%. The growth was 100% in the assay on SNB-19 CNS; 95.6% in the assay with U251 CNS; 89.3% in the assay on PC-3 prostate; 94.7% in the assay on SK-MEL-5 melanoma; 93.1% with UACC-62 melanoma; 93.4% with LOX IMVI melanoma. In addition, in the assay with SK-MEL-28 melanoma, the growth is 93%.
Turning to `COc1ccc(C2CC(c3cc(OC)c(OC)c(OC)c3)=NN2C(C)=O)cc1OCC(=O)Nc1nc2ccc(C(F)(F)F)cc2s1` (configuration not stated), the growth with DU-145 prostate was 48.5%; in the assay with K-562 leukemia, 83.8%; with MALME-3M melanoma it was 68.7%; with MDA-MB-231 breast, 44.8%; in the assay with RXF 393 renal it was 33.5%; in the assay with SF-268 CNS, 71.3%. Also, the growth in the assay on SF-295 CNS was 61.4%; with SF-539 CNS, -32.9% (active); in the assay on UACC-257 melanoma, 67.1%; with M14 melanoma, 68%; with HT29 colon, 79.8%; with SNB-75 CNS it was 37%. Also, the growth in the assay with SNB-19 CNS was 74.2%; in the assay with U251 CNS, 67%; with PC-3 prostate, 67.8%; in the assay on SK-MEL-5 melanoma, 15.1%; in the assay with UACC-62 melanoma, 52.5%; in the assay with LOX IMVI melanoma, 32.5%. For the same compound, the growth with SK-MEL-28 melanoma was 65.5%.
`CC(=O)OC[C@]12CC[C@@H]([C@@H](C)C(N)=O)[C@@H]1[C@H]1CC[C@@H]3[C@@]4(C)CC[C@H](OC(C)=O)C(C)(C)[C@@H]4CC[C@@]3(C)[C@]1(C)CC2`: the growth with DU-145 prostate was -69.9% [100 µM] (active); in the assay on K-562 leukemia, 3.1% [100 µM] (active); with MALME-3M melanoma, -89% [100 µM] (active); with MDA-MB-231 breast it was -88.6% [100 µM] (active); in the assay on RXF 393 renal it was -64.9% [100 µM] (active); in the assay with SF-268 CNS it was -61% [100 µM] (active). The growth with SF-295 CNS was -50.8% [100 µM] (active); in the assay with SF-539 CNS, -83.9% [100 µM] (active); in the assay with UACC-257 melanoma, -46.2% [100 µM] (active); in the assay with M14 melanoma it was -44.3% [100 µM] (active); in the assay on HT29 colon it was -77.7% [100 µM] (active); in the assay on SNB-75 CNS, -47.8% [100 µM] (active). In addition, the growth in the assay with SNB-19 CNS was -40% [100 µM] (active); in the assay with U251 CNS it was -51.4% [100 µM] (active); in the assay with PC-3 prostate, -47.4% [100 µM] (active); in the assay on SK-MEL-5 melanoma, -71.9% [100 µM] (active); in the assay on UACC-62 melanoma, -83% [100 µM] (active); in the assay with LOX IMVI melanoma, -85.5% [100 µM] (active). In addition, in the assay with SK-MEL-28 melanoma, the growth was -73.2% [100 µM] (active).
